Rows were chosen to be rich in hits. Some 4.8% of all compounds tested hit in one or more screens of this group.
hcDAF-12 act: H. contortus DAF-12 nuclear receptor activators, primary screen, cell-based, luminescence, HEK293, lit1-tk-luc reporter; HEK293 hcDAF-12 lit1-tk-luc reporter; 0% DMSO, 100% Δ7-dafachronic acid; activation, % at 6.8 µM; 370,000 compounds, 1.4% hits;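 active = activation above the mean of all tested compounds plus 3 SD, cut at about 5.5% in these data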;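 note: 100% = response to 3 µM Δ7-dafachronic acid high control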
hgDAF-12 ag: H. glycines DAF-12 receptor agonists, primary screen, cell-based, luminescence, HEK293, GAL4 fusion, UAS-luciferase; Nuclear hormone receptor DAF-12 (Heterodera glycines), GAL4 fusion; HEK293 GAL4-hgDAF12 UAS-luciferase reporter, agonist luminescence; normalized to butyrate control; activation, % at 6.8 µM; 370,000 compounds, 1.8% hits; AID 687014, 2013;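 active = activation above a cutoff set at the mean of all screened compounds plus 3 SD, cut at about 10% in these data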;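 note: 0% = DMSO wells and 100% = sodium butyrate wells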
DAX1 inh-1: DAX1 (NR0B1) inhibitors, primary screen, cell-based, HEK293, Gal4-DAX1, luciferase luminescence. 340,000 compounds, 0.99% hits. HEK293 Gal4-DAX1 luciferase reporter. inhibition, % at 6.75 µM. AID 504766, 2011;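 active = inhibition above the mean over all tested compounds plus 3 SD, cut at about 4.2% in these data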;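 note: 0% = DAX1-transfected cells with DMSO and 100% = empty-vector control cells with DMSO; inhibition shows as a rise in luminescence from relieved DAX1 repression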
Target sequence (P51843 207-470 limits assumed): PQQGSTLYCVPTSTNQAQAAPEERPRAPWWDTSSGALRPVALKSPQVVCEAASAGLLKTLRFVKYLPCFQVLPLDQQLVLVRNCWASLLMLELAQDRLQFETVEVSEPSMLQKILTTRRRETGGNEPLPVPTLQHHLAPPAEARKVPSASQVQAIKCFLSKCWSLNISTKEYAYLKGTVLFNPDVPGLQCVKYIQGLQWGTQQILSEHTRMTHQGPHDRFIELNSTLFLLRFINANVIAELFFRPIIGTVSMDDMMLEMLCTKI
DAX1 inh-2: DAX1 (NR0B1) inhibitors on StAR promoter, primary screen, cell-based, luminescence, SF-1 (NR5A1), full-length DAX-1. inhibition, % at 6.8 µM. HEK293T StAR-luciferase reporter, SF-1/DAX-1 repression relief. 370,000 compounds, 1.1% hits. AID 652010, 2013;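 active = inhibition above the mean over all tested compounds plus 3 SD, cut at about 3.6% in these data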;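 note: 0% = DAX-1 cells with DMSO and 100% = cells lacking DAX-1 with DMSO; higher inhibition means more luminescence from relief of DAX-1 repression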
ssDAF-12 act: S. stercoralis DAF-12 nuclear receptor activators, primary screen, cell-based, luminescence, HEK293, GRIP1 co-expression, lit1-tk-luc. 370,000 compounds, 1% hits. activation, % at 6.8 µM. AID 652126, 2013. HEK293 ssDAF-12/GRIP1 lit1-tk-luc reporter; % of 3 µM dafachronic acid response;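 active = activation above the mean over all tested compounds plus 3 SD, cut at about 0.9% in these data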;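 note: 0% = DMSO-only wells and 100% = 3 µM delta7-dafachronic acid wells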
SMARCA2 activ: SMARCA2 (BRM) function activators, primary screen, cell-based, luminescence, high throughput. MG213 cells, MMTV-luciferase reporter, dexamethasone, overnight. activation, % at 9.1 µM. 370,000 compounds, 1% hits; in the data active = activation above about 7.8%;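 note: 0% = vehicle wells and 100% = reference activator wells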
SMARCA2 act conf: SMARCA2 (BRM) function activators, confirmation, cell-based, luminescence, triplicate; shares compounds with SMARCA2 activ; MG213 cells, MMTV-luciferase with dexamethasone, overnight; MG213 cells expressing E1A, Rb sequestered; DMSO wells 0%, reference activator 100%; activation, % at 9.1 µM; 3,500 compounds, 30% hits; AID 652260, 2013;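 active = activation above its plate's cutoff, the mean activation of tested wells plus 3 SD, cut at about 7.9% in these data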
GAL4-VP16 Luc: GAL4-VP16 luciferase reporter activation, counter-screen for SMARCA2 (BRM) activator project, cell-based, pG5luc, luminescence, high throughput; shares compounds with SMARCA2 activ; HEK293 GAL4-VP16 pG5luc reporter; scaled: DMSO wells 0%, SAHA wells 100%; activation, % at 9.1 µM; 3,500 compounds, 41% hits;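 active = activation above the solvent-only control well mean plus 3 SD, averaged across control plates, cut at about 5.2% in these data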
Starred values were filed as active, the others as inactive; x = not tested or not shown.

SMILES | hcDAF-12 act | hgDAF-12 ag | DAX1 inh-1 | DAX1 inh-2 | ssDAF-12 act | SMARCA2 activ | SMARCA2 act conf | GAL4-VP16 Luc
CCOc1ccc(NC(=O)CCNS(=O)(=O)c2ccc3c(c2)oc(=O)n3C)cc1 | 5.9* | 1 | 0 | -2 | -1 | 8.0* | -1 | -1
COc1ccc(CN2C[C@H](COCc3ccccc3)Oc3cccc(Oc4ccc(C(C)C)cc4)c3S2(=O)=O)cc1 | -1 | 3 | x | 0 | -1 | 3 | x | x
c1ccc2nc3c(nc2c1)c1ccccc1n3CCN1CCOCC1 | 2 | 10 | 2 | -1 | -1 | 11* | 7.9* | 4
CCCCNC(=O)C1CCN(Cc2ccc(OCc3ccccc3)c(OC)c2)CC1 | 0 | 4 | 1 | 0 | -1 | 9.4* | 2 | 6.2*
Cc1ccnc(SCc2cn3c(C)cc(C)nc3n2)n1 | -1 | 1 | -1 | 0 | -1 | -4 | x | x
Cc1nnc(NC(=O)c2ccc3c(c2)OCO3)s1 | 3 | 12* | 3 | 3 | 0 | 10* | 7 | 9.5*
CN1Cc2nnn(Cc3ccccc3)c2-c2ccccc2S1(=O)=O | -2 | 3 | x | -1 | -1 | -3 | x | x
COc1ccccc1N(Cc1cc(=O)[nH]c2ccccc12)C(=O)c1ccccc1 | -1 | -5 | 0 | 0 | -1 | 9.8* | -2 | 0
O=C(CSc1nnc(-c2ccco2)n1-c1ccc(Cl)cc1)Nc1ccc(S(=O)(=O)Nc2nccs2)cc1 | 0 | -1 | x | 1 | -1 | 6 | x | x
Cc1oc(=O)c(NC(=O)c2cccc(Cl)c2)cc1C(=O)c1ccccc1 | 3 | 3 | 0 | 1 | 0 | 8.6* | 2 | 10*
CCCc1cc(=O)oc2cc(OCC(=O)Nc3cc(C)on3)ccc12 | 0 | 2 | 0 | 0 | -1 | 2 | x | x
COc1ccc(C2=Nn3c(nnc3-c3ccccc3OC)SC2)cc1OC | -4 | -9 | -4 | 4 | -1 | 16* | 16* | 12*
CCCCCCCCN1CN2Cc3ccc(C)cc3C2CS1(=O)=O (configuration not stated) | -1 | 1 | x | 1 | -1 | -1 | x | x
CC(=O)Nc1ccc(NC(=O)C(C)OC(=O)/C(C#N)=C/c2ccc(N(C)C)cc2)cc1 (configuration not stated) | 1 | 8 | 2 | 2 | 0 | 8.0* | 8.7* | 7.3*
COc1ccc(Cc2c(-c3ccccc3)nc3ccc(C)cn23)c(C)c1 | 2 | 14* | x | 3.9* | 1.5* | 9.2* | 4 | 5
Cn1cc(Br)c(C(=O)NNC(=O)c2ccccc2)n1 | -2 | 0 | 0 | 0 | -2 | -2 | x | x
O=C(NC1CCC1)c1ccc(C#CC2CC2)c[n+]1[O-] | -1 | 11* | x | 2 | 0 | 15* | 11* | 5.2*
COc1ccc(N2C(=S)N(C(=O)c3ccccc3)C(=Nc3ccccc3)C2=Nc2ccccc2)cc1 | 0 | 5 | -2 | 1 | -1 | 11* | 2 | 3
CCOc1ccc(C(=O)CSc2nnc(SCc3ccc(Cl)cc3)s2)cc1 | -1 | -1 | x | 1 | 0 | -4 | x | x
Cc1ccc(NC(=O)Nc2ccc3c(c2)N(C)C(=O)CS3)nc1 | -3 | -4 | -3 | -1 | -2 | -5 | x | x
Cc1ccc(C2NC(=O)c3n[nH]c(C)c32)cc1 (configuration not stated) | 1 | 2 | x | 0 | -1 | -3 | x | x
N#Cc1cccnc1N1CCN(C(=O)c2cccc3c2C(=O)c2ccc(Cl)cc2S3(=O)=O)CC1 | -2 | -2 | 0 | 0 | -1 | 14* | 14* | 3
CCc1ccc(S(=O)(=O)NCCc2cn3cccc(C)c3n2)s1 | 5 | 4 | -1 | 1 | 2.2* | 8.1* | 0 | 0
COC(=O)[C@]12C[C@H](CC(=O)N3CCOCC3)C(=O)N(Cc3ccc4c(c3)OCO4)C1=C[C@H](COCc1ccccc1)O[C@@H]2C | 0 | 0 | x | -1 | -2 | -5 | x | x
CC(C)CNc1cccc2c1S(=O)(=O)N(Cc1cccc(F)c1)[C@@H](C)[C@H](c1ccccc1)O2 | 1 | 2 | x | 1 | -1 | -3 | x | x
SMILES | hcDAF-12 act | hgDAF-12 ag | DAX1 inh-1 | DAX1 inh-2 | ssDAF-12 act | SMARCA2 activ | SMARCA2 act conf | GAL4-VP16 Luc
COC(=O)[C@]12C[C@H](CC(=O)NCCCCc3ccccc3)C(=O)N(CCC3=CCCCC3)C1=C[C@H](C(C)(C)C)O[C@@H]2C | -1 | 3 | x | 0 | -1 | -6 | x | x
O=S(=O)(CC1NCCc2ccccc21)NCCc1ccccc1 (configuration not stated) | -1 | 0 | x | 0 | -1 | -2 | x | x
CNc1cncc(-c2ccc(O)cc2)n1 | 1 | 4 | x | 2 | -1 | -1 | x | x
Cc1nonc1C(=O)N/N=C/c1ccc(O)c(O)c1 | -2 | 2 | 0 | 1 | -1 | 9.0* | 0 | 3
Cc1cccc2nc(CSc3ccc(Cl)cc3)cn12 | 2 | 12* | 2 | 4.2* | -1 | 10* | 6 | 1
O=C(NCc1cccs1)c1cccnc1Cl | -2 | 1 | 1 | 0 | -1 | 11* | 0 | 0
COc1cc2nc(Nc3ccc(F)cc3)nc(N)c2cc1OC | -2 | -1 | 0 | 0 | -1 | 0 | x | x
Cc1ccc(-n2c(COc3ccccc3)nnc2SCC(=O)Nc2ccc3c(c2)OCO3)cc1 | 0 | -1 | x | -2 | -1 | 1 | x | x
Cc1cc(C)nc(NC(=S)N2CCN(c3ccc(Cl)c(Cl)c3)CC2)c1 | -4 | 2 | x | x | -2 | x | x | x
O=C(c1cccc(Br)c1)N1CCN(C(=O)c2cccc(Br)c2)CC1 | -1 | 0 | -1 | 0 | -1 | 8.8* | 1 | -1
Cc1ccc(C(O)c2ncc(-c3ccc(F)cc3)[nH]2)c(C)c1 (configuration not stated) | -1 | -3 | x | -1 | -1 | -2 | x | x
Cc1nnc(N/N=C/c2ccc(-c3ccccc3F)o2)n1N | 1 | -2 | -2 | -2 | -1 | 12* | 7 | 9.2*
